According to PubChem BioAssay (NCATS):
Where “and” joins values, the source holds several entries; their conditions need not be identical. Equal entries are not always repeated. Results filed as inconclusive are left out. Some compounds were tested as several samples or in several runs, with calls that do not always agree. Calls of active or inactive are those of the source. Unless noted, calls come from the whole dose curve; as a rule, active = well fitted curve in the direction sought with a large enough effect; inconclusive = small, poorly fitted or top-dose-only effect, or another doubt; inactive = no such curve, though single readings can be large; an effect the other way counts as inactive or inconclusive.

Key:
[1] = target: Cytochrome P450 1A2 (Homo sapiens) (UniProt P05177); assay: p450-cyp1a2 (AID 410; calls by dose curve; note: potency is the fitted concentration of half-maximal effect;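 for activity change, negative = inhibition: -100% = full effect of reference inhibitor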)
Outline: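 Read-out is luminescence from luciferin produced by CYP1A2 demethylation of Luciferin-ME (100uM, at Km). Detection reagent stopped the 60 min NADPH-dependent reaction; signals were normalized to 57 uM furafylline.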

[2] = NFAT Signaling Pathway (AID 444; active = well fitted curve in either direction with a large enough effect, not every such curve was filed as active;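 note: carbachol stimulus at about its EC50 of 1 µM final; % is set by controls: 0 for no effect and ±100 for the full control effect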); conditions: Jurkat NFAT-bla M1, carbachol, beta-lactamase ratio, 5 h; at 17.2 µM (top of the series) unless noted
Outline: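 Read-out: CCF4 FRET ratio (460 nm/530 nm) after 1 h RT dye loading, used for %activity and AC50 from titration series. Cells: Jurkat NFAT-β-lactamase/M1 line, treated with compound plus 1 uM carbachol for 5 h, 37 °C.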

[3] = target: Glucocorticoid receptor (Homo sapiens) (UniProt P04150); assay: GR-GFP Redistribution (AID 450;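 active = compounds whose dose series gives a full or clear partial fitted curve of increased nuclear translocation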; note: potency is the fitted concentration of half-maximal effect)
[4] = target: Glucocorticoid receptor (Homo sapiens) (UniProt P04150); assay: GR-EFC Redistribution (AID 451; calls by dose curve; note: potency is the fitted concentration of half-maximal effect); conditions: CHO-K1 GR-EFC translocation, beta-gal luminescence, 2 h
Outline: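 Translocation of GR-ED fusion to nuclear EA restores b-gal, read by luminescence after 1 h room-temperature detection. Engineered CHO-K1 biosensor cells, 1,000/well, exposed 2 h at 37 C to titrations up to 46 uM final.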

[5] = target: Mitogen-activated protein kinase 10 (Mus musculus) (UniProt Q61831); assay: JNK3 AlphaScreen Assay (AID 530; active = well fitted curve in either direction with a large enough effect, not every such curve was filed as active;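 note: kinase came from lysate of stimulated human HepG2 cells; signal reports phosphorylation of biotinylated GST-cJun 1-79 at Ser73 with 10 µM ATP; % is set by controls: 0 for no effect and ±100 for the full control effect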)
Outline: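 Kinase buffer: 20 mM Tris-HCl pH 7.6, 10 mM MgCl2, 1 mM DTT, 0.1 mM Na3VO4, 0.01% Tween-20; ATP 10 uM. Substrate biotin-GST-cJun(1-79), enzyme from activated HepG2 lysates. Detection by Ser73 phospho-antibody AlphaScreen.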

[6] = target: 3',5'-cyclic-AMP phosphodiesterase 4B (Homo sapiens) (UniProt Q07343); assay: qHTS Assay for Inhibitors of PDE-IV (AID 607; active = well fitted activation curve with a large enough effect in the main read-out, with a control signal flat, not every such curve was filed as active; note: % of control where 0% means no effect)
Outline: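 Live HEK293 cells with a modified cyclic nucleotide-gated (CNG) channel report intracellular cAMP via membrane-potential dye fluorescence (ex 535/em 590 nm). Endogenous PDE-IV was targeted. Compounds were tested at up to 22.9 uM final; RO 20-1724 100 uM served as control.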

[7] = target: Guanine nucleotide-binding protein G(i) subunit alpha-1 (Homo sapiens) (UniProt P63096); assay: qHTS Assay for Inhibitors of RGS12 GoLoco Motif Activity (Green Fluorophore) (AID 879);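 note: 0% = labeled peptide with Gαi1 and full inhibition = labeled peptide alone without protein; negative values mean loss of peptide binding seen as reduced polarization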
Outline: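 A drop in FITC polarization marked displacement of the FITC-tagged RGS12 GoLoco peptide (10 nM) from Gαi1 (50 nM). Compounds were incubated 10 min at room temperature in Tris pH 7.5 buffer containing 150 mM NaCl, 0.1 mM GDP and 0.05% NP40; unlabeled peptide titration served as control.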

[8] = target: Cytochrome P450 3A4 (Homo sapiens) (UniProt P08684); assay: qHTS Assay for Activators of Cytochrome P450 3A4 (AID 885); note: nearly all actives have a fitted effect of over 65% in size
Outline: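 Using 20nM recombinant human CYP3A4 in potassium phosphate (200mM), substrate Luciferin-PPXE at 25uM, luminescent luciferin detection followed a 60-min RT NADPH reaction; data scaled to 57 uM ketoconazole.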

[9] = target: Cytochrome P450 2D6 (Homo sapiens) (UniProt P10635); assay: qHTS Assay for Inhibitors and Substrates of Cytochrome P450 2D6 (AID 891);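 note: luciferin methyl ether substrate demethylated by CYP2D6 with NADPH regeneration; % is set by controls: 0 for no effect and ±100 for the full control effect; nearly all actives have a fitted effect of over 60% in size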
Outline: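 Luminescent read-out of luciferin formed by 5 nM human CYP2D6 demethylating 30 uM Luciferin-ME EGE (Km level) over 60 min at room temperature after NADPH regeneration addition. Data normalized to full inhibition by 1.43 uM quinidine.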

[10] = qHTS Assay for Identification of Small Molecule Antagonists for Thrombopoietin (TPO) Signaling Pathway (AID 918); conditions: TPO-dependent cell signaling reporter, antagonist mode; note: potency is the fitted concentration of half-maximal effect; nearly all actives have a fitted effect of over 60% in size
Outline: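 Antagonist mode at EC50 TPO (26 pM) in IL-3-free medium; murine Ba/F3 cells with human TPO receptor and GPIIb-promoter luciferase, 24 hrs at 37 C before luminescent detection.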

[11] = target: Pyruvate kinase (Leishmania mexicana) (UniProt Q27686); assay: qHTS Validation Assay for Inhibitors of Leishmania Mexicana Pyruvate Kinase (AID 945);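 note: 0% = DMSO only neutral control wells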
Outline: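 The enzyme is a highly purified E451W mutant of LmPYK used at 0.2 nM. It converts 0.5 mM PEP and 0.1 mM ADP over 1 h at room temperature; product ATP is quantified by luciferase luminescence relative to DMSO controls.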

[12] = target: Pyruvate kinase PKM (Homo sapiens) (UniProt P14618); assay: qHTS Assay for Activators of Human Muscle Pyruvate Kinase (AID 954; active = well fitted curve in the direction sought with a large enough effect, not every such curve was filed as active;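 note: 0% = uninhibited enzyme and -100% = no enzyme or full thiadiazolimine inhibition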)
Outline: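 Screening used highly purified human pyruvate kinase M2 under submaximal activity, with PEP at its Km and ADP below Km. After an hour at room temperature, ATP was read by luciferase luminescence.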

[13] = target: Alpha-galactosidase A (Homo sapiens) (UniProt P06280); assay: Counterscreen for Glucocerebrosidase Inhibitors: qHTS Assay for Human alpha-Galactosidase at pH 4.5 (AID 992); note: 0% is about no effect
Outline: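 Each compound is preincubated briefly with 2 nM enzyme before substrate addition (80 uM); plates then sit 20 min at ambient temperature, are quenched with 1M NaOH/1M glycine, and read fluorometrically.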

[14] = target: alpha-glucosidase (Oryza sativa, rice) (UniProt Q653V4); assay: Counterscreen for Glucocerebrosidase Inhibitors: qHTS Assay for Rice alpha-Glucosidase at pH 5.0 (AID 997);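 note: 0% = full activity with enzyme and -100% = basal without enzyme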
Outline: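 Endpoint fluorogenic assay at pH 5.0: compounds (0.7 nM to 77 uM) titrated against 4 nM rice enzyme and 400 uM 4-MU-alpha-glucoside for 20 min at room temperature; NaOH/glycine stop, read ex 365/em 440 nm, Hill-fitted AC50.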

[15] = target: ATP-dependent 6-phosphofructokinase (Trypanosoma brucei brucei) (UniProt O15648); assay: qHTS Assay to Find Inhibitors of T. brucei phosphofructokinase: hit validation (AID 492961);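 note: luminescence reports ADP formed as PFK phosphorylates fructose-6-phosphate with ATP; % is set by controls: 0 for no effect and ±100 for the full control effect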
Outline: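 In this biochemical qHTS validation, titrated compounds were tested against 1.25 nM PFK with 0.1 mM ATP and 0.5 mM F6P. Percent activity came from controls lacking or containing enzyme.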

[16] = target: Ubiquitin carboxyl-terminal hydrolase 1 (Homo sapiens) (UniProt O94782); assay: Inhibitors of USP1/UAF1: Pilot qHTS (AID 504865);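 note: rhodamine fluorescence freed from ubiquitin-rhodamine substrate followed over time; top concentration of the series differs between compounds; % is set by controls: 0 for no effect and ±100 for the full control effect; nearly all actives have a fitted effect of over 35% in size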
Outline: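 Enzyme-free wells gave the negative control, while test wells held 1nM USP1/UAF1 preincubated with compound for 15 min at room temperature. Ub-Rho at 150nM final started the reaction, and fluorescence at 480/540 nm was recorded kinetically.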

[17] = target: Luciferin 4-monooxygenase (Photinus pyralis) (UniProt P08659); assay: Biochemical firefly luciferase enzyme assay for NPC (AID 624030);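 note: purified P. pyralis luciferase at 10 nM with luciferin and ATP substrate; 0% = DMSO and -100% = full luciferase inhibition by PTC124 control; nearly all actives have a fitted effect of over 70% in size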
Outline: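 Direct inhibition of firefly luciferase enzyme (10 nM final, 50 mM Tris Acetate) assessed by luminescence within 5 minutes. Percent activity scaled between DMSO and PTC124 positive control, with concentration-effect curves classified by fit quality and response.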

[18] = S16 Schwann cell PMP22 intronic element firefly luciferase assay (AID 624032); note: potency is the fitted concentration of half-maximal effect; nearly all actives have a fitted effect of over 30% in size
Outline: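 Luciferase reporter of PMP22 intronic-element expression in stably transfected S16 rat Schwann cells, read by ONE-Glo luminescence after 24 h compound exposure at 37 C. Activity scaled between DMSO (0%) and positive-control PTC124; concentration-effect curves quality-classified.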

[19] = qHTS profiling for inhibitors of Plasmodium falciparum proliferation (AID 504749); note: nearly all actives have a fitted effect of over 60% in size; note: potency is the fitted concentration of half-maximal effect;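 for activity, negative = inhibition: 0% = DMSO vehicle and full inhibition = artemisinin control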; conditions: P. falciparum in erythrocytes, SYBR Green DNA, 72 h; at 28.7 µM (top of the series); parasite line B
Outline: (§1)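 In a 72 h erythrocytic culture (37 C, humidified, 5% CO2) at 2.5% hematocrit and 0.3% starting parasitemia, compounds were tested; SYBR Green I in detergent lysis buffer stained parasite DNA overnight.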

AS120 = assay: as above; conditions: P. falciparum in erythrocytes, SYBR Green DNA, 72 h; series mostly up to 28.7 µM
Outline: as §1

ATS95 = assay: as above; conditions: P. falciparum in erythrocytes, SYBR Green DNA, 72 h; series mostly up to 28.7 µM
Outline: as §1

CP185 = assay: as above; conditions: P. falciparum in erythrocytes, SYBR Green DNA, 72 h; series mostly up to 28.7 µM
Outline: as §1

CP192 = assay: as above; conditions: P. falciparum in erythrocytes, SYBR Green DNA, 72 h; series mostly up to 28.7 µM
Outline: as §1

CP201 = assay: as above; conditions: P. falciparum in erythrocytes, SYBR Green DNA, 72 h; series mostly up to 28.7 µM
Outline: as §1

CP203 = assay: as above; conditions: P. falciparum in erythrocytes, SYBR Green DNA, 72 h; series mostly up to 28.7 µM
Outline: as §1

CP211 = assay: as above; conditions: P. falciparum in erythrocytes, SYBR Green DNA, 72 h; series mostly up to 28.7 µM
Outline: as §1

CP238 = assay: as above; conditions: P. falciparum in erythrocytes, SYBR Green DNA, 72 h; series mostly up to 28.7 µM
Outline: as §1

CP247 = assay: as above; conditions: P. falciparum in erythrocytes, SYBR Green DNA, 72 h; series mostly up to 28.7 µM
Outline: as §1

Glucocorticoid receptor (Homo sapiens), sequence (P04150 whole entry, looked up, the tested form may be a part): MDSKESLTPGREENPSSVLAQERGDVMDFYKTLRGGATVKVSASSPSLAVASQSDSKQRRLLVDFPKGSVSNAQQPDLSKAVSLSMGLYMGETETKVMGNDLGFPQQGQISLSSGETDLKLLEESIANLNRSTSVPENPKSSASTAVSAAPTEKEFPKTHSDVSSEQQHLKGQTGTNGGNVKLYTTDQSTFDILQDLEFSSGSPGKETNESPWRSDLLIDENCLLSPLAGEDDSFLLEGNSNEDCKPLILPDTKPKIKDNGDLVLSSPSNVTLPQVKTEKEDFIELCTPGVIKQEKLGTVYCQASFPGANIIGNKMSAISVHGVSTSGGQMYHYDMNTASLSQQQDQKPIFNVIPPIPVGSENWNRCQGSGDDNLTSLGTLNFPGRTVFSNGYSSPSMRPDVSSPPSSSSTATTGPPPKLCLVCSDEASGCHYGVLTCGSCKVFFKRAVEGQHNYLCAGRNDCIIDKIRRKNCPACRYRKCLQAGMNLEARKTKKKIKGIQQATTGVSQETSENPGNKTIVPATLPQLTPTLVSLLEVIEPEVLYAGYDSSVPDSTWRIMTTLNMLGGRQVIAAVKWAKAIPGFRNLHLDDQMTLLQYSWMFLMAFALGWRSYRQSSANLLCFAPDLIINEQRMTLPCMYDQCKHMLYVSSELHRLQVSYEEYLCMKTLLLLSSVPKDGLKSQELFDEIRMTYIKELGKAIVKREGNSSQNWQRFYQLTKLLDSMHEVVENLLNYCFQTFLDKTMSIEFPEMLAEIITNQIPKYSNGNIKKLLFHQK
3',5'-cyclic-AMP phosphodiesterase 4B (Homo sapiens), sequence (Q07343 whole entry, looked up): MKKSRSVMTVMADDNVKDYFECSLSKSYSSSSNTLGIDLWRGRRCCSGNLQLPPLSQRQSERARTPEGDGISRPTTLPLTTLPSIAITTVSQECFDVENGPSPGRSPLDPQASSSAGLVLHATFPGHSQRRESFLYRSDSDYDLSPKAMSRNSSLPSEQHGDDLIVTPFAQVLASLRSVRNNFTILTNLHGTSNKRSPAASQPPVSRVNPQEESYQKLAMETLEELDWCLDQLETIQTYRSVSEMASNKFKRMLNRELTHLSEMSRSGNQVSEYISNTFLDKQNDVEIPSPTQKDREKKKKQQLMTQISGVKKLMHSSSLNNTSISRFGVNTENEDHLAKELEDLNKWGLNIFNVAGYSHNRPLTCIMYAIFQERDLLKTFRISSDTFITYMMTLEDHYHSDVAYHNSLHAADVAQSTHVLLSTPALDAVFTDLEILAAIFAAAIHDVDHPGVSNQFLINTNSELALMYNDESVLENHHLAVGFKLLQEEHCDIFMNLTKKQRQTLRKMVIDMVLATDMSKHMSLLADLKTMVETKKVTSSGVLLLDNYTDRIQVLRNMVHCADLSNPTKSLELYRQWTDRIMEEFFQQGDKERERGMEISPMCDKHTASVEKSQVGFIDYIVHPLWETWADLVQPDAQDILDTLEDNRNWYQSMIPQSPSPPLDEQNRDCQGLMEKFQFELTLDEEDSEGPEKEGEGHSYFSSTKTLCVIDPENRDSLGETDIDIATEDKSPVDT
Cytochrome P450 1A2 (Homo sapiens), sequence (P05177 whole entry, looked up): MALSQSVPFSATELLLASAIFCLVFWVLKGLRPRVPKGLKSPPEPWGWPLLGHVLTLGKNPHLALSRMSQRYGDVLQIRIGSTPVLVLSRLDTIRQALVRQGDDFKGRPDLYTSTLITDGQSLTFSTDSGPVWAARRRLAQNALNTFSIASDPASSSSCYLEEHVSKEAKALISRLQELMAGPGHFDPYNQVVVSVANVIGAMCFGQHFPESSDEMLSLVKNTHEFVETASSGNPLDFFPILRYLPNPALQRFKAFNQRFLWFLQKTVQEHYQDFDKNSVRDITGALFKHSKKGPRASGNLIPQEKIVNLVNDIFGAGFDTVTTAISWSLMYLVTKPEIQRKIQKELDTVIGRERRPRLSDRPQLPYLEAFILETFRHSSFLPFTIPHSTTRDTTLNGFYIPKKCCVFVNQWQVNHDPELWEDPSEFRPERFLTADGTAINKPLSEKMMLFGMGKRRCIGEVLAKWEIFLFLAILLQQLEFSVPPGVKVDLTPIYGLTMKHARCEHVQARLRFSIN
Cytochrome P450 3A4 (Homo sapiens), sequence (P08684 whole entry, looked up): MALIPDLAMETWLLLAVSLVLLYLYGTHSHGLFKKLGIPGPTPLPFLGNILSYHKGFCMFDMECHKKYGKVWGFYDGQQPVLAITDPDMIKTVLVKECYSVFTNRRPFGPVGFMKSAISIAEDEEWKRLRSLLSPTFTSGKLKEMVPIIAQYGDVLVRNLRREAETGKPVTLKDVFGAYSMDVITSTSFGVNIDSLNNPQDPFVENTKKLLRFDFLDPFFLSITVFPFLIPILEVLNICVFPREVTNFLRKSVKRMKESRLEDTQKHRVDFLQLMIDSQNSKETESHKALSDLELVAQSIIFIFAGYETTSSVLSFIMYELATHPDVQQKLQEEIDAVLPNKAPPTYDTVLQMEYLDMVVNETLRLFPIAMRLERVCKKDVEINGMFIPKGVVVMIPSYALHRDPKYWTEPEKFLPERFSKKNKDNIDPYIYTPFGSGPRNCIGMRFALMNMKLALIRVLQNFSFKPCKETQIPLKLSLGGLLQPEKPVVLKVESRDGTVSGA
ATP-dependent 6-phosphofructokinase (Trypanosoma brucei brucei), sequence (O15648 whole entry, looked up): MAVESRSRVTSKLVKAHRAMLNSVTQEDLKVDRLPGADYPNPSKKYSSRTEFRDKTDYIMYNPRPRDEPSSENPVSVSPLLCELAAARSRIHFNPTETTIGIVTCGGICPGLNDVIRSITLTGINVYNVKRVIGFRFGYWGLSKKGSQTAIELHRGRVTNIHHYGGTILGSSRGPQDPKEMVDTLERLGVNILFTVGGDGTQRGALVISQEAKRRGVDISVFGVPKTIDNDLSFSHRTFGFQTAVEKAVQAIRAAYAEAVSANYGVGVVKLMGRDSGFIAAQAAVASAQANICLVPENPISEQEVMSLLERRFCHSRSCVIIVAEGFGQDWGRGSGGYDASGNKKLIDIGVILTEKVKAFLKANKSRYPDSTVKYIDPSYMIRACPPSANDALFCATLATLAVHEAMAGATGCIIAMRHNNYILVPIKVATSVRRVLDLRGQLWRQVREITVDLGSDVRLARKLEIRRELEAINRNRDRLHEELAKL
Pyruvate kinase (Leishmania mexicana), sequence (Q27686 2-499 E452W): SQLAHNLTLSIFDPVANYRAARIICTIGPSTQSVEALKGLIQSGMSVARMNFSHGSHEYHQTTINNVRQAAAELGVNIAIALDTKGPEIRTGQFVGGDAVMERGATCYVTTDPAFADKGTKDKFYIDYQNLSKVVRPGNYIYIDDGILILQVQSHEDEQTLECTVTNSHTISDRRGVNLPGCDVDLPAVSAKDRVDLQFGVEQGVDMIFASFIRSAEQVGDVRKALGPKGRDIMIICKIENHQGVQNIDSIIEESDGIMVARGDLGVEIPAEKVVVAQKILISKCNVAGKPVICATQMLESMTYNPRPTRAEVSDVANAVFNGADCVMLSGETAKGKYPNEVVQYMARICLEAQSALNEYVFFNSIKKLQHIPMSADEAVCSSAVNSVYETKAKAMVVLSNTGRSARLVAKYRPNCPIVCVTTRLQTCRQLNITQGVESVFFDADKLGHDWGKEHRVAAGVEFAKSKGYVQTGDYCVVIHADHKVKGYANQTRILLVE
Alpha-galactosidase A (Homo sapiens), sequence (P06280 whole entry, looked up): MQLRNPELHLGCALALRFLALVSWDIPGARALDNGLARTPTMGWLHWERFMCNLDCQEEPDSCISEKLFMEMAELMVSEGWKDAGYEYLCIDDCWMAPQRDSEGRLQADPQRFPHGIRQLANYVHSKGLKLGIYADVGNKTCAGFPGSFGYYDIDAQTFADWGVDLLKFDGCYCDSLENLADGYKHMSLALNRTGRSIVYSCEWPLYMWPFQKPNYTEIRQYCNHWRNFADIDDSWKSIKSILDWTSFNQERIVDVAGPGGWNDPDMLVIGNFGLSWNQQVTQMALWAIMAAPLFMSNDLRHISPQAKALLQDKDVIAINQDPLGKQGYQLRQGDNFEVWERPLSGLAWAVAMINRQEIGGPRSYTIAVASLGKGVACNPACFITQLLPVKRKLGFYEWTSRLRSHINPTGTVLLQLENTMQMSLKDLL
Cytochrome P450 2D6 (Homo sapiens), sequence (P10635 whole entry, looked up): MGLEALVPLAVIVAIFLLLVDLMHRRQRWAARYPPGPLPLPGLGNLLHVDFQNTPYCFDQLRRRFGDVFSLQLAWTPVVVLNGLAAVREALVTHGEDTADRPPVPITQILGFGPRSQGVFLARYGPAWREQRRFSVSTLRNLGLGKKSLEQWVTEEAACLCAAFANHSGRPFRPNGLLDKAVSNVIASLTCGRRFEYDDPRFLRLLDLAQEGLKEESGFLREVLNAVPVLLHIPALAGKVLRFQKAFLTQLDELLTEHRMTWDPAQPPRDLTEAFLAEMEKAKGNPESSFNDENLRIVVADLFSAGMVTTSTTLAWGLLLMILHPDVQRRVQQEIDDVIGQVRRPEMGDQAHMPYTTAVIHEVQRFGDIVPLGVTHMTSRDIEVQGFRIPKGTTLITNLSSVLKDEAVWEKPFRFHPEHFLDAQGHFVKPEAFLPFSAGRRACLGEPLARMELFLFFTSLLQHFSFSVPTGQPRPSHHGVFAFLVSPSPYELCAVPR
Pyruvate kinase PKM (Homo sapiens), sequence (P14618 whole entry, looked up): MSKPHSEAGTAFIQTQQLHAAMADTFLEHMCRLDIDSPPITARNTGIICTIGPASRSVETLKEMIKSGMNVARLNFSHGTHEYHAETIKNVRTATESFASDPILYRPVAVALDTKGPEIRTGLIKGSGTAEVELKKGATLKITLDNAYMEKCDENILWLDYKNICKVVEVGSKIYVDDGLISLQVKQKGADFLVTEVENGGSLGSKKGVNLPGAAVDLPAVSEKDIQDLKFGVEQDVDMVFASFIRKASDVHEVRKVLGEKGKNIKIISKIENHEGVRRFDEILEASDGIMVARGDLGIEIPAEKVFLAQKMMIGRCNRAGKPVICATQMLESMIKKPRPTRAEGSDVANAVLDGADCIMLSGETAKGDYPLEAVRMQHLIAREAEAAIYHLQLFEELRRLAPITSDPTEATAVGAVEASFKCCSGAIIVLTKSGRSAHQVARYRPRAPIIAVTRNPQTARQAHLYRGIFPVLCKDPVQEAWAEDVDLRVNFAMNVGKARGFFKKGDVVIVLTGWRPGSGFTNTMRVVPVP

C=C1C(=O)O[C@@H]2[C@@H]1CC/C(C)=C\CC[C@@]1(C)O[C@H]21
inactive: Potency [3] > 46 µM and > 20.6 µM | Potency [4] > 46 µM and > 20.6 µM | Potency [5] | Potency [6] | outcome [7] | Potency [8] | Potency [9] | Potency [11] | outcome [12] | outcome [13] | outcome [14] | Potency [15] | Potency [16] | Potency [17] | activity, negative = inhibition [19] -27.2% | Potency (AS120) | Potency (ATS95) | Potency (CP185) | Potency (CP192) | Potency (CP201) | Potency (CP203) | Potency (CP211) | Potency (CP238)
active: activity change, negative = inhibition [2] -121% | Potency [10] 10 µM | Potency [18] 32.2 µM | Potency (CP247) 5.01 µM
inactive and 12.6 µM (active): Potency [1]
